# From PubChem BioAssay AID1626 (SRMLSC, 2009)
# The campaign covered roughly 220,000 compounds. About 2,000 (0.91%) were called active. About 2% were inconclusive and are not listed. Only a sample is shown. Results with a measured potency or affinity are listed apart. A number with no mark means an inactive call. Cut-off read from the data, not from the text of the source: inconclusive = inhibition above about 80% without an active follow-up result; inactive = below that; test concentration not stated here.
# Experiment: M. tuberculosis H37Rv growth inhibitors, H37Rv strain (AID 1626);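 note: bacteria incubated seven days before Alamar blue readout; 0% = bacteria only wells and 100% = bacteria with antibiotic wells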
# Settings: hits give high values, concentration not given here
row,SMILES,inhibition [%]
1,COc1cc(CNC2CCCCCC2)cc(OC)c1,9.94
2,Cc1nc(-c2ccc(Cl)cc2)sc1C(=O)NNC(=O)C(C)C,-5
3,CCC1CCCCN1C(=O)COc1c(Br)cc(Br)c2cccnc12 (centres undefined),-13.3
4,CCn1nc(C(=O)Nc2ccc(S(=O)(=O)Nc3ncccn3)cc2)c2ccccc2c1=O,1.39
5,CCN(CC)S(=O)(=O)c1cc(NC(=O)COC(=O)CCc2nc3ccccc3s2)ccc1C,0.37
6,CCOc1ccc(NC(=O)Cn2c(=O)n(CC3CCCO3)c(=O)c3ccccc32)cc1 (centres undefined),0.09
7,COc1cccc2cc(C(N)=O)/c(=N/NC(=O)COc3ccc(Cl)cc3)oc12,1.32
8,CC(C)c1ccc(NC(=O)COc2nnc(-c3cccs3)c(-c3cccs3)n2)cc1,3.94
9,O=C(CSc1ccc(-c2ccccn2)nn1)c1ccc([N+](=O)[O-])cc1,9.1
10,O=C(CSc1ccccn1)c1ccc(F)cc1,-5.01
11,CCC(Sc1nc2ccccc2c(=O)[nH]1)C(=O)Nc1ccc(C(C)=O)cc1 (centres undefined),10.9
12,CCOC(=O)C(NCc1ccccc1OC)(NC(C)=O)C(F)(F)F (centres undefined),-3.95
13,CCOC(=O)C(C)Sc1nnc(NC(=O)c2cccc([N+](=O)[O-])c2C)s1 (centres undefined),27
14,COCCSc1nnc(NC(=O)c2ccc(OC)c([N+](=O)[O-])c2)s1,-5.62
15,O=C(NCc1cccs1)c1cccc(S(=O)(=O)N2CCCCC2)c1,-1.3
16,O=[N+]([O-])c1cccc(N=NN(CCO)c2cccc([N+](=O)[O-])c2)c1,7.57
17,Cc1ccc(NC(=O)c2cncc(Br)c2)c([N+](=O)[O-])c1,5.6
18,OCCNc1nc(-c2ccccc2)nc2c1oc1ccccc12,1.56
19,CN(C)C(=O)c1nnsc1Sc1ccc(Cl)cc1,-1.74
20,O=C(Nc1ccccc1)c1nnsc1S(=O)(=O)c1ccc(Cl)cc1,2.07
21,N/C(=N\S(=O)(=O)c1ccc(Cl)cc1)N1CCOCC1,-5.14
22,CCCNC(=O)NS(=O)(=O)c1ccc(Cl)cc1,-12.9
23,O=C(Nc1ccccc1)c1nnsc1S(=O)c1ccc(Cl)cc1 (centres undefined),47.2
24,O=C(c1ccc(S(=O)(=O)c2ccc(Cl)cc2)cc1)N1CCOCC1,-6.61

row,SMILES,inhibition [%]
1,CNC(=O)c1nnsc1S(=O)c1ccc(Cl)cc1 (centres undefined),78.9
2,CCCNC(=O)c1nnsc1Sc1ccc(Cl)cc1,18.6
3,CNC(=O)CCC(=O)Nc1ccc(C)cc1,-1.09
4,COc1ccc(C2C(C(=O)O)CCC(=O)N2c2ccc(C)cc2)cc1OC (centres undefined),-2.58
5,C=C(C)Cn1c(SCCCO)nc2c1c(=O)[nH]c(=O)n2C,-7.43
6,O=C(NC1CC1)C1=COCCO1,-8.37
7,O=C(Nc1ccccc1N1CCOCC1)c1cc(F)cc(F)c1,-4.82
8,N#Cc1cc(C(=O)c2cc(Cl)ccc2O)cn(-c2ccccc2)c1=O,-3.03
9,Cc1ccc(C(=O)NNC(=O)Cn2nnc3ccccc32)cc1,-15.4
10,CN1CCN(C(=O)c2cnn(-c3ccccc3)c2NC(=O)c2ccccc2)CC1,-6.4
11,O=C(N/N=C/c1cccc([N+](=O)[O-])c1)c1cccs1,4.78
12,COc1ccc(C(C)=O)cc1COC(=O)c1ccc(S(=O)(=O)N(C)C)cc1,-3.54
13,O=C(Nc1ccn(Cc2c(F)c(F)cc(F)c2F)n1)c1cccc(Cn2cc([N+](=O)[O-])cn2)c1,2.31
14,CC1=C(C(=O)N2CCOCC2)C(c2c(F)cccc2F)NC(=O)N1 (centres undefined),-2.62
15,CCOC(=O)C1CCCN(S(=O)(=O)c2ccc(S(N)(=O)=O)cc2)C1 (centres undefined),-2.7
16,O=C(c1cc(Cl)ccc1Cl)N1CCOCC1,-11
17,Cc1nnsc1-c1c(C(=O)N2CCOCC2)c(C)nn1-c1ccc(Cl)cc1,3.63
18,Cc1c(C(=O)Nc2cccc(S(=O)(=O)N3CCCC3)c2)oc2ccccc12,0.77
19,CCC(CC)C(=O)Nc1cccc(C(=O)Nc2ccc3c(c2)OCO3)c1,0.36
20,CC1CC(C)CN(C(=O)c2ccc3c(c2)N(Cc2ccccc2)CCS3)C1 (centres undefined),8.05
21,CC1Cc2ccccc2N1C(=O)Cn1c(=O)cc(O)c2ccccc21 (centres undefined),-9.25
22,O=C(CSc1nc2ccccc2[nH]1)Nc1nc(-c2cccc(Br)c2)cs1,9.78
23,CN(C)CCCn1c(SCC(=O)N2c3ccccc3Sc3ccccc32)nc2ccccc2c1=O,0.3
24,CCCCn1c(SCC(=O)Nc2nccs2)nc2ccccc2c1=O,-6.31

row,SMILES,inhibition [%]
1,COCCCn1c(SCC(=O)Nc2ccc(C)cc2)nc2ccccc2c1=O,-3.97
2,CC(=O)c1nnn(-c2ccc([N+](=O)[O-])cc2)c1C,-0.32
3,c1ccc2c(-c3cn4ccccc4n3)c[nH]c2c1,-5.8
4,O=C1CC(=C(c2ccccc2)c2ccccc2)C(=O)N1CCCN1CCN(c2cccc(Cl)c2)CC1,12.8
5,O=C1CC(=C2c3ccccc3-c3ccccc32)C(=O)N1CCCCN1CCN(c2ccccc2)CC1,8.38
6,Cc1ccccc1N1CCN(CCCN2C(=O)CC(=C(c3ccccc3)c3ccccc3)C2=O)CC1,0.08
7,O=C1CC(=C(c2ccccc2)c2ccccc2)C(=O)N1CCN1CCN(c2cccc(Cl)c2)CC1,5.45
8,COc1cccc(C2C(C(=O)c3cccs3)=C(O)C(=O)N2CCN(C)C)c1OC (centres undefined),-9.59
9,Cc1ccc(NP(=O)(Nc2ccc(C)cc2)Oc2ccccc2)cc1,5.95
10,O=C(NCc1ccccc1Cl)C1CCCN(c2nc3ccsc3c(=O)s2)C1 (centres undefined),1.18
11,NC(=O)c1nsc(C(=O)N(CC(=O)NCc2ccc3c(c2)OCO3)C2CCCC2)c1N,0.67
12,C=CCNC(=O)/C(C#N)=C/c1c(C)nn(-c2ccc(Cl)cc2)c1Cl,4.6
13,COc1ccccc1NC(CC(=O)c1ccccc1)C(=O)OCC(=O)c1ccc(F)cc1 (centres undefined),78.2
14,O=C(CC(Nc1ccccc1Cl)C(=O)OCC(=O)c1cccs1)c1ccccc1 (centres undefined),-5.28
15,O=C(CC(Nc1cccc(Cl)c1Cl)C(=O)OCC(=O)c1cccs1)c1ccccc1 (centres undefined),-5.78
16,CC(=O)NC(Cc1ccccc1)C(=O)OCC(=O)c1ccc(Br)cc1 (centres undefined),-1.27
17,Cc1ccc(C(=O)NCCCN2CCOCC2)cc1,3.65
18,COc1ccc2c(c1)S/C(=C\C(=O)c1ccncc1)N2C,0.94
19,COC(=O)c1ccc2c(c1)N(Cc1nc(-c3cccc(C)c3)oc1C)C(=O)C1CCCN21 (centres undefined),8.29
20,O=C(/C=C/c1ccc(Cl)cc1Cl)c1nc2ccccc2[nH]1,0.46
21,Cc1ccc(/C=C/C(=O)c2nc3ccccc3[nH]2)cc1,0.43
22,C/C(=N/NC(=O)CNC(=O)c1cccnc1)c1ccco1,7.49
23,COc1cccc(CNC(=O)C2CCN(S(=O)(=O)c3c(C)nn(C)c3C)CC2)c1,-0.47
24,O=C(c1ccc2c3c(cccc13)CC2)C1CCCN(Cc2ccncc2)C1 (centres undefined),3.23

row,SMILES,inhibition [%]
1,O=C(c1ccc2c3c(cccc13)CC2)C1CCCN(Cc2ncc[nH]2)C1 (centres undefined),-5.62
2,O=C(N/N=C1\CC2CC=CC12)c1ccc(Br)cc1 (centres undefined),-7.43
3,Cc1ccc2cc(CN(CC3CCCO3)S(=O)(=O)c3ccc4c(c3)OCCO4)c(=O)[nH]c2c1C (centres undefined),9.1
4,Nc1n[nH]c(N)c1N=Nc1ccc(Cl)cc1,1.65
5,Cc1ccc(-c2[nH]nc(N)c2N=Nc2cccc(Cl)c2C)cc1,0.18
6,COC(=O)c1ccccc1N=Nc1c(N)n[nH]c1N,-10.6
7,Nc1n[nH]c(N)c1N=Nc1cccc(F)c1,0.51
8,CCn1cc(C2=NC(C(C)C)CO2)c2ccccc21 (centres undefined),5.08
9,CCOc1ccc(OCC)c(NC(=O)Nc2ccc3c(c2)N(C)C(=O)CS3)c1,1.8
10,O=C(O)c1cc(NC(=O)C2CCCO2)cc(NC(=O)C2CCCO2)c1 (centres undefined),-1.59
11,CC1(C)CC(=O)C(/C=N/n2c(C(F)(F)F)nc3ccccc3c2=O)=C(O)C1,13.1
12,O=C(CSc1nnc(-c2ccccc2F)n1C1CCCCC1)N1CCCC1,-3.16
13,OC(CN1CCN(c2ccccn2)CC1)Cn1c2ccccc2c2ccccc21 (centres undefined),34.8
14,Cc1cc(C)c(OCC(O)CN2CCN(c3ccccn3)CC2)c(C)c1 (centres undefined),-4.16
15,OC(COCc1ccc(Cl)cc1)CN1CCN(c2ccccn2)CC1 (centres undefined),6.32
16,OC(COC(c1ccccc1)c1ccccc1)CN1CCN(c2ccccn2)CC1 (centres undefined),3.57
17,CC(C)C1=C2CCCCC2NC(=O)N1 (centres undefined),-3.19
18,O=C(CN1CCSC1=NCc1ccccc1)c1ccccc1,0.24
19,Cc1nc(SCC(=O)c2cc3ccccc3oc2=O)c(C#N)c(C)c1C(=O)Nc1ccccc1,1.89
20,N#Cc1ccc(-c2ccccc2)nc1SCC(=O)c1cccc(Cl)c1,12.6
21,Cc1nc(SCC(=O)OCc2ccccc2)c(C#N)c(-c2ccccc2)c1C(=O)Nc1ccccc1,1.59
22,Cc1ccc(C(=O)CSc2nc(-c3ccccc3)ccc2C#N)cc1,4.37
